Experimental data as given in PubChem BioAssay AID489008 (National Center for Advancing Translational Sciences (NCATS), 2010).
Results filed as inconclusive are left out. Activity calls are given as the source filed them. Calls come from the whole dose curve; as a rule, active = well fitted inhibition curve with a large enough effect; inconclusive = small, poorly fitted or top-dose-only effect; inactive = flat fitted curve, though single readings scatter.

Target: Ferritin light chain (Equus caballus) (UniProt P02791)
Test: Confirmation Assay for Identification of Novel General Anesthetics; note: nearly all actives have a fitted effect of over 40% in size
Conditions: apoferritin 1-aminoanthracene fluorescence displacement
How it was run: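 Horse apoferritin (10 uM) pre-loaded with 1-AMA (50% saturated, PBS) exposed to compounds 10 min at room temperature; loss of 1-AMA fluorescence (380/535 nm) scaled between free and bound ligand, curves fitted with Hill equation.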
Potency is the fitted concentration of half-maximal effect.

Chain of Ferritin light chain (Equus caballus) (P02791 2-175 limits assumed): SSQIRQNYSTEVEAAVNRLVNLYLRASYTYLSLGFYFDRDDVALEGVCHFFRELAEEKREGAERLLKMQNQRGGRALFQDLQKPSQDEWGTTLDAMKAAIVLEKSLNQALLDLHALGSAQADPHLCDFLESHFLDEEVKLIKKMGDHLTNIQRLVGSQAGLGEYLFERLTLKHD

Potency, active:
Nc1nc(-c2ccc3c(c2)CCCC3)cs1 28.2 µM
Cc1ccc(NC(=O)N2CCCCCC2)cc1C 6.31 µM
Cc1ccc(OCC(=O)N2CCCCCCC2)cc1C 35.5 µM
O=C(CSCc1ccccc1)Nc1cc([N+](=O)[O-])ccc1F 31.6 µM
Cc1cc(C)cc(NC(=O)N2CCCCCCC2)c1 6.31 µM
CC1(C)CC(=O)c2c(Cc3ccccc3)noc2C1 14.1 µM
O=C(CCc1ccccc1)NC(=S)Nc1ccccc1[N+](=O)[O-] 15.8 µM
Nc1cc(Cl)ccc1Oc1ccc2ccccc2c1 15.8 µM
CC1CCCN(C(=O)COc2ccc(Nc3ccccc3)cc2)C1 (stereo not drawn) 25.1 µM
O=C1C2CC=CCC2C(=O)N1Cc1ccccc1Cl (stereo not drawn) 7.94 µM
CCCCOC(=O)Nc1ccc(C)c(Cl)c1 17.8 µM
Cc1cc(C)cc(OCc2nnc(SCC(=O)OC(C)C)o2)c1 12.6 µM
CCC(CC)C(=O)OCC(=O)NC12CC3CC(CC(C3)C1)C2 10 µM
O=C1c2ccsc2SCCN1Cc1ccc(Cl)cc1Cl 15.8 µM
Cc1cc(N2CC(C(=O)Nc3nccs3)CC2=O)ccc1C(C)C (stereo not drawn) 14.1 µM
Nc1ccc(CSc2ccc(Cl)cc2)cc1 15.8 µM
Cc1ccc(C(=S)N2CCCCCC2)cc1 28.2 µM
Fc1ccc(CNc2ccc(CNc3ncn[nH]3)cc2)cc1 17.8 µM
O=C1CC(c2ccc(O)cc2)Oc2ccccc21 (stereo not drawn) 15.8 µM
CC1(C)CC(=O)c2c(noc2-c2ccccc2)C1 17.8 µM
Cc1cc(C)c(C)c(OCC(=O)N2CCCCCC2)c1 17.8 µM
Fc1ccccc1SCc1nnc(-c2ccccc2Br)o1 15.8 µM
Cc1ccc(O)c(NC(=O)CCC2CCCCC2)c1 7.94 µM
CC1CCCC(C)N1C(=O)CSc1nnnn1Cc1ccccc1 (stereo not drawn) 8.91 µM
Fc1ccccc1CNc1ccc(Cl)c(Cl)c1 10 µM
O=[N+]([O-])c1ccc(CNc2cccc(Cl)c2)s1 15.8 µM
c1ccc(CCNc2nc3ccccc3s2)cc1 10 µM
CC1Cc2ccccc2N1C(=O)CSc1ccccc1 (stereo not drawn) 14.1 µM
Nc1nc(C23CC4CC(CC(C4)C2)C3)cs1 7.94 µM
Cc1ccc(NCc2ccccc2)cc1 10 µM
CC1CCCCC1NC(=O)Cn1nc(-c2ccccc2)ccc1=O (stereo not drawn) 7.08 µM
CCN(C(=O)c1ccco1)C1C2CC3CC(C2)CC1C3 (stereo not drawn) 14.1 µM
N/C(Cc1ccc(Cl)cc1)=N\OC(=O)c1cccc2ccccc12 8.91 µM
Cn1cc([N+](=O)[O-])c(C(=O)Nc2ccc(C3CCCCC3)cc2)n1 14.1 µM
O=C(COC(=O)CC1CC2CCC1C2)Nc1ccc(F)cc1 (stereo not drawn) 20 µM
COc1ccccc1OCC(=O)N1CCCCCCC1 12.6 µM
CCc1c(O)nc(SC2CC(=O)N(c3ccccc3)C2=O)[nH]c1=O (stereo not drawn) 31.6 µM
CC1(COc2ccc(CC3SC(=O)NC3=O)cc2)CCCCC1 (stereo not drawn) 14.1 µM
